# Compound activity (PubChem BioAssay)
# The list is not random: actives were taken first. Their share in the collection is about 12%.
# Shiga inhibitor: blocks Shiga toxin action in Vero cells | inhibition, % at 38.7 µM | Vero cells, Shiga toxin protein synthesis inhibition reporter | actives 9.2% (n = 290,000); in the data active means inhibition mostly above about 28%, no sharp cut-off; inactive means mostly below about 43%; further: 0% is about no effect
# MARV entry inh: inhibitors of Marburg virus binding or cell entry | Marburg virus pseudotyped entry inhibition, cell reporter | Potency, µM (highest dose often 37.8 µM), for the others: top-dose activity change, negative = inhibition, hits mostly inhibitors | actives 1.8% (n = 300,000) | AID 540276; calls by dose curve; tested in HEK293 cells; further: potency means the concentration at half of the fitted maximal effect; on the % scale 0 is the no-effect control and ±100 the full control effect
# Lassa entry inh: blocks Lassa virus binding to or entry into cells. Lassa virus pseudotype entry inhibition, cell reporter. Potency, µM (top dose mostly 37.9 µM), inactives show at the top dose activity change, negative = inhibition, usual class: inhibitors. actives 1.2% (n = 300,000); calls by dose curve; tested in HEK293 cells; further: potency means the concentration at half of the fitted maximal effect; on the % scale 0 is the no-effect control and ±100 the full control effect; nearly all actives have a fitted effect of over 50% in size
# CHX counter: affects cycloheximide protein synthesis inhibition readout, counter-screen; cell reporter, cycloheximide protein synthesis inhibition counterscreen; max response, %; actives 12% (n = 300,000); AID 2314; in the data active means max response mostly above about 13%, no sharp cut-off; inactive means mostly below about 14%; further: read at 38.3 µM for the half of the compounds with a filed dose; 0% is about no effect
# Active calls of the source: *; u = inconclusive; x = not tested or not shown; + = active, no number; [ ] = another dose, or the depositor's remark.
SMILES,Shiga inhibitor,MARV entry inh,Lassa entry inh,CHX counter
O=C(NC(=S)NCCO)c1cn(-c2ccccc2)nc1-c1ccccc1,49*,19%[46.1 µM],20%[46.1 µM],24
Fc1ccc(NC(=S)N2CCCC2)cc1,x,16%,12%,x
O=C(COc1ccc(Br)cc1Cl)NC1CCCCC1,+,u,8%,36*
COc1ccc2c(c1)[nH]c1c(=O)n(/N=C/c3ccc(OC)c(COc4ccccn4)c3)cnc12,67*,-2%,-2%,6
Cc1cc(C(=O)COC(=O)c2cc(O)c3ccccc3c2O)c(C)n1CC1CCCO1 (stereo not drawn),25,u,7%,14*
O=c1c2ccccc2oc2cc(Br)ccc12,x,u,2%[46.1 µM],x
O=C(NCCc1ccccc1)C1CCC(CNS(=O)(=O)c2ccc(F)cc2)CC1 (stereo not drawn),16,x,x,16*
O=C(NCCSc1ccc(Br)cc1)c1ccc2nc[nH]c2c1,16,0%,8%,21*
O=C(Nc1cc(Cl)ccc1Cl)c1cc(S(=O)(=O)NCCc2ccccc2)ccc1F,x,x,6%[46.1 µM],x
Cc1nn(Cc2ccc(Cl)cc2)c(C)c1NC(=O)c1cc(-c2ccc3c(c2)OCO3)on1,18,u,-18%,-2
COc1cc(C=O)ccc1OCc1ccccc1Br,74*,-8%,-1%,61*
O=C(Nc1ccc2c(c1)nc1n2CCN(Cc2ccccc2)C1)c1cccs1,15,5%,u,13
Cc1ccccc1C(=O)NNC(=O)c1ccc(Br)cc1,84*,x,x,42*
COc1ccc(CC(=O)NC2CCCCCC2)c(OC)c1,26,-7%[46.1 µM],-22%,8.5*
O=C(CN1CCN(c2ccccc2F)CC1)Nc1ccccc1F,18,7%,0%,0
CC(OC(=O)c1cnc2ccccc2n1)c1ccccc1Cl (stereo not drawn),69*,u,-3%,36*
CCOC(=O)c1sc(NC(=O)CC)c(C#N)c1C,2,-16%[46.1 µM],-3%[46.1 µM],-3
CCN(CC)CCn1c(=N)n(CC(=O)c2ccc(Br)s2)c2ccccc21,32,7.1µM*,u,-1
CCOC(=O)c1c(C)oc2cc(Cl)c(O)c(CN(C)C)c12,69*,-10%[46.1 µM],13%,39*
CCCNS(=O)(=O)c1cccc(C(=O)NC2CCCc3ccccc32)c1 (stereo not drawn),-21,1%,18µM*,-1
Cc1ccc(SCC(=O)O/N=C(\N)c2ccncc2)cc1,41,x,x,37*
COC1=CC2C(=O)C(C(c3ccccc3)C2C)C1(C)O (stereo not drawn),x,1%[14.2 µM],x,x
Cc1oc2ncn(CC(C)C)c(=O)c2c1C(=O)N(Cc1ccccc1)C(C)C,x,x,10%[46.1 µM],x
Cn1cc(Br)c(C(=O)Nc2sc3c(c2C(N)=O)CCCC3)n1,66*,u,u,35*
COc1ccc(C(=O)OCC(=O)NC2CCCCCCC2)cc1OC,x,5%,16%,x
SMILES,Shiga inhibitor,MARV entry inh,Lassa entry inh,CHX counter
CN1CCN(c2ccc(Cl)cc2NC(=O)/C=C/c2ccc(F)cc2)CC1,-13,u,u,-3
COC(=O)c1cc2ccccc2c([N+](=O)[O-])c1O,x,-1%[46.1 µM],7%[46.1 µM],x
CC(NC(=O)c1cc(-c2cccs2)on1)c1ccccc1 (stereo not drawn),5,6%,1%,10
COc1ccc(C)cc1NC(=O)c1oc2ccc(S(=O)(=O)N3CCC4(CC3)OCCO4)cc2c1C,x,x,8%[46.1 µM],x
O=C(Nc1ccc(N2CCOCC2)cc1)c1cc2c(s1)CCCC2,51,u,-14%[46.1 µM],17*
Clc1ccc(-c2nc3n(n2)Cc2ccccc2-3)cc1,118*,u,u,66*
CCC(Oc1ccccc1)C(=O)O/N=C(\N)c1ccc(OC)c(OC)c1 (stereo not drawn),-3,-7%,14%,0
COc1cc(/C=C(\C#N)c2ccccn2)cc(OC)c1O,3,x,x,17
CCOc1cc(/C=N\NC(=O)c2ccc(NC(=O)C(C)(C)C)cc2)ccc1OC(=O)c1ccc(OC)cc1,-6,-1%,-14%,2
O=C(Cn1cc(C(=O)c2ccco2)c2ccccc21)Nc1ccccc1Cl,x,8%[46.1 µM],23%[46.1 µM],x
O=C(COc1ccc(Br)cc1CNC1CCCC1)Nc1ccccc1,-14,1.8µM*,-22%[46.1 µM],-1
CCOc1ccc2nc(SCC(=O)Nc3cc(C)on3)c(C)cc2c1,-10,u,-8%,-2
COc1ccc(OCC(=O)Nc2nc3cc4c(cc3s2)OCCO4)cc1,x,4%[46.1 µM],24%[46.1 µM],x
CCOc1ccc(Br)cc1CNc1ccc2c(c1)OCCO2,43,u,-8%,23*
CCCCc1noc2c1/C(=N\O)CC(c1ccccc1)C2 (stereo not drawn),18,u,2%,22*
Cc1c(OCC(=O)NC2CCN(Cc3ccccc3)CC2)ccc2c3c(c(=O)oc12)CCC3,-7,x,x,-10
C=CCn1c(SCC(=O)Nc2ccc(F)cc2F)nnc1-c1cnccn1,45*,x,x,26*
